SARS PLpro yeast: SARS-CoV PLP inhibition in yeast; S. cerevisiae expressing SARS-CoV PLpro, growth rescue; actives 0.19% (n = 330,000); Potency, µM (top dose mostly 32.9 µM), inactives show at the top dose activity, positive = growth rescue, most hits filed as activators; calls by dose curve; also: 0% is about no effect; nearly all actives have a fitted effect of over 55% in size
Pf growth 96h: inhibits malaria parasite growth, 96 h; P. falciparum luciferase reporter growth, 96 h; Potency, µM (titrated, usually from 28.7 µM), inactives show at the top dose activity change, negative = inhibition, most hits filed as inhibitors; actives 6.9% (n = 320,000); AID 504834; also: % is scaled to controls: 0 for no effect and ±100 for the full control effect
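Erythrocytes infected with luciferase-expressing P. falciparum were dispensed at 2% hematocrit and 0.05% parasitemia (final), then incubated with compounds 96 hours at 37 C in 5% CO2. Luminescence after detection reagent addition reported growth.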
Sm TGR inh: S. mansoni TGR enzyme inhibition. purified TGR, DTNB reduction, TNB absorbance 405 nm. AID 485364. Potency, µM (highest dose often 114 µM), for the others: at the top dose activity change, negative = inhibition, hits mostly inhibitors. actives 3% (n = 360,000); also: % is scaled to controls: 0 for no effect and ±100 for the full control effect; nearly all actives have a fitted effect of over 60% in size
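First, TGR (20 nM dispensed) and NADPH were mixed with compound. Second, a 15 min room-temperature incubation followed. Third, further NADPH and then DTNB were added to start the reaction. Finally, TNB absorbance was monitored kinetically.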
Pf growth 48h: P. falciparum growth inhibition at 48 hours (one generation). Potency, µM (doses to about 28.7 µM), inactives show at the highest dose activity change, negative = inhibition, usual class: inhibitors. AID 504832. actives 5.9% (n = 310,000). P. falciparum luciferase growth in erythrocytes, 48 h; also: % is scaled to controls: 0 for no effect and ±100 for the full control effect
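In quantitative HTS format, infected erythrocytes bearing luciferase-reporter parasites were treated for a single generation at 37 C. Luminescence after adding detection reagent served as the growth measure.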
Numbers without * were called inactive; ? = inconclusive; nt = no result given; [ ] = another dose, or the depositor's remark. Only some compounds are listed: those with a hit (about 12% of all), similar ones and a draw of the others. Unless noted, calls follow the shape of the dose curve; as a rule, active = well fitted curve in the direction sought with a large enough effect; inconclusive = small, poorly fitted or top-dose-only effect, or another doubt; inactive = no such curve, though single readings can be large; an effect the other way counts as inactive or inconclusive. Potency is read from the fitted curve at half-maximal effect.

SMILES	SARS PLpro yeast	Pf growth 96h	Sm TGR inh	Pf growth 48h
CC(=O)Nc1ccc(/C=C2\CCc3ccccc3C2=O)cc1	-5%	19%	-23%	76%
COCCn1c(CN2CCN(C(c3ccccc3)c3ccccc3)CC2)nc2c1c(=O)n(C)c(=O)n2C	2%	28%	-14%	2.6µM*
O=C1C(Nc2ccccc2)=C/C(=N/S(=O)(=O)c2cccs2)c2ccccc21	-76%	0.52µM*	?	0.52µM*
CCN(CC)c1nc2ccccc2nc1C(=O)Nc1ccc(C(C)=O)cc1	nt	nt	-7%	nt
CC(C)(C)Nc1nc(NN)nc(NC(C)(C)C)n1	7%	?	16%	?
O=C(CCC(=O)N1CC2CCCN2c2ccccc21)NCc1cccc(Cl)c1 (stereo unspecified)	nt	nt	-16%	nt
COc1cccc(-c2c(C(=O)N/N=C(\C)c3cccs3)nnn2-c2nonc2N)c1	-1%	-11%	8%	-20%
Cc1noc(C)c1COC(=O)c1ccccc1NC(=O)Cc1ccccc1	-6%	?	4%	?
CCCCCCc1cc2cc(-c3nnc(-c4ccccc4OC)o3)c(=O)oc2cc1O	-15%	nt	5%	3.7µM*
COc1ccc(CCNc2nc(-c3cccnc3)nc3ccccc23)cc1OC	-4%	?	-19%	15µM*
COc1ccc(-n2ncc3c2ncn2nc(-c4ccc(OC)c(OC)c4)nc32)cc1	nt	nt	11%	nt
NNC(=S)NC1CCCCCCCCCCC1	0%	10µM*	-7%	?
Clc1ccc(-c2csc(N/N=C/c3cccnc3)n2)c(Cl)c1	-24%	4.7µM*	-17%	10µM*
O=C(c1ccco1)N1N=C(c2cccs2)CC1c1cc([N+](=O)[O-])ccc1O (stereo unspecified)	18%	?	-56%	5%
CCn1c(=O)cc(SCC(=O)N2CCN(C)CC2)c2ccccc21	5%	0.066µM*	-7%	nt
CCOc1ccc(C(=O)C(C)OC(=O)Cn2[nH]c(=O)c3ccccc3c2=O)cc1 (stereo unspecified)	0%	-14%	-10%	1%
CCOC(=O)C(C(=O)OCC)c1cc(Br)c2noc3c2c1C(=O)c1ccccc1-3	-17%	-8%	0.63µM*	-4%
COc1cc(NCC(=O)Nc2cccc(S(=O)(=O)N3CCCCC3)c2)cc(OC)c1OC	-2%	?	-16%	1.9µM*
Cc1cc(C)nc(NC(N)=NC(C)c2ccccc2)n1 (stereo unspecified)	0%	?	0%	15µM*
Cc1ccc(CNC(=O)C2CCN(C(=O)Nc3ccc(C)cc3)CC2)cc1	18%	5%	8%	-13%
O=C(CCSc1nc(-c2ccco2)cc(C(F)(F)F)n1)N1CCCc2ccccc21	-16%	nt	40µM*	15µM*
Cc1ccc(OCc2nnc(SCC(=O)Nc3cccc4ccccc34)n2-c2ccccc2)cc1	-23%	13µM*	2%	?
CCCCn1c(SCC(=O)NC2CC2)nc2ccccc2c1=O	-5%	-3%	-17%	75%
COc1ccc(CC(C)Nc2cccc(SC)c2)cc1 (stereo unspecified)	-10%	8.3µM*	-4%	-2%
O=C1CC(N2CCN(c3ccc(F)cc3)CC2)C(=O)N1Cc1cccs1 (stereo unspecified)	-25%	nt	?	?
SMILES	SARS PLpro yeast	Pf growth 96h	Sm TGR inh	Pf growth 48h
CC(=O)Nc1ccc(NC(=O)C(C)Oc2ccc(C)nc2[N+](=O)[O-])cc1 (stereo unspecified)	5%	-27%	-4%	5%
COc1cccc(C(=O)N/N=C/C(Br)=C/c2ccccc2)c1	-89%	-19%	-10%	13µM*
CCOC(=O)c1c(NC(=O)CSc2nc3ccc(OC)cc3[nH]2)sc2c1CC(C)(C)NC2(C)C	-2%	5.9µM*	-3%	?
CCN1C(=O)c2cccc3c(NC(=O)c4ccc(S(=O)(=O)N(C)C)cc4)ccc1c23	-8%	10%	-10%	12µM*
Cc1cccc(-n2c3nc(=O)n(C)c(=O)c-3cc3c(C)nn(-c4ccccc4)c32)c1C	nt	nt	-11%	nt
COc1ccc(C(=O)NC2CC2)cc1OC1CCN(Cc2ccccc2)CC1	4%	?	1%	-15%
CCOC(=O)C1CCN(C(c2cccc(F)c2)c2c(O)cc(C)n(CCOC)c2=O)CC1 (stereo unspecified)	nt	nt	18µM*	nt
CCN(CC)C(=O)CSc1nc2ccc(NC(=O)CSc3nnc(N)s3)cc2s1	-13%	?	3%	?
COc1ccc(C2CC(c3ccccc3)Nc3nc(NC(=O)c4ccco4)nn32)cc1 (stereo unspecified)	-2%	?	14%[11.4 µM]	nt
O=C(Cn1c(=O)n(Cc2ccco2)c(=O)c2cc(Cl)ccc21)NCC1CCCO1 (stereo unspecified)	-2%	72%	?	10%
NC(=O)C1CCN(C2=C(NS(=O)(=O)c3ccccc3)C(=O)c3ccccc3C2=O)CC1	0%	?	-17%	?
